Percent Effect data for 55 compounds are collected here from ChEMBL document CHEMBL3988442, “University of Dundee, Small-Polar-MMV Screening Library” (2021).

SMILES strings stand for the structures. The whole screen tested about 69,000 compounds, of which about 420 (0.61%) showed an effect of 50% or more. For the sample, strong results were picked, then their nearest neighbours and some compounds at random.

The target in the test is T1, Histidine--tRNA ligase (Leishmania infantum) (UniProt A4I591).
T1 sequence (whole entry): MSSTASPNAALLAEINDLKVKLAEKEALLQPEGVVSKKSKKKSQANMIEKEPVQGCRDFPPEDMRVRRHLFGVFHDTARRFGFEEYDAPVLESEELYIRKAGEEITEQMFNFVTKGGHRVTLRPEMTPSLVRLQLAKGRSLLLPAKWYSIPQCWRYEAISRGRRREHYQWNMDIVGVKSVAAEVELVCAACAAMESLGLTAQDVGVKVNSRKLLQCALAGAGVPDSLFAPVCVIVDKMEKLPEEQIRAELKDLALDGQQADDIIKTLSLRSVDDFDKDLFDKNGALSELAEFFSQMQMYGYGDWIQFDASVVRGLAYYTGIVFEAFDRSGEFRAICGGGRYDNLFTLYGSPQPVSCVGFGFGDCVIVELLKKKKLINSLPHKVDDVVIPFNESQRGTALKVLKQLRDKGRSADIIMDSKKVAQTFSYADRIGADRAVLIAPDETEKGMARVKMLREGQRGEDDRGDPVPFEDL
As to the kind of experiment: Leishmania infantum Histidine tRNA synthetase (LdHisRS). The format is functional. On the set-up: scale not given: in the data most compounds retested in dose-response had high values. The note with it: 30 µM.
Consider `CN1[C@H](CN2CCCC2)C[C@@H]2CN(C(=O)c3ccsc3)CC[C@@H]21`, for which the Percent Effect worked out at 0.917%. As for `Cc1nc[nH]c1CNC1CC(=O)N(CCc2cccc(Cl)c2)C1` (stereo not given), the Percent Effect is 7.45%. Under `Cc1nc(CCN)cc(N2CCC(O)(c3ccccc3)C2)n1` (stereo not given) stands 7.04%; under `Nc1cccnc1N1CCC(O)CC1`, 12.5%. `CN(C)CCn1c(=O)oc2ccc(NC(=O)CC(C)(C)C)cc21`: the Percent Effect worked out at 37.9%. Consider `O=C(c1ccc(S(=O)(=O)NC2CCC2)cc1)N1CC[C@H]2CNC[C@H]21`, for which the Percent Effect stood at -8.06%. On to `O=C(NCCc1ccncc1)[C@@H]1CC[C@@H]2[C@@H](CCN2Cc2ccco2)O1`, for which the Percent Effect turned out to be 20%.

Turning to `Cc1cc(N2CCOCC2)ccc1NC(C)c1nc(C(C)(C)C)no1` (stereo not given), the Percent Effect amounted to 28.3%. Take `Cc1ccc2c(c1)C1(CC2)CCN(c2nncs2)CC1`: the Percent Effect was 24.8%. On to `Cc1ccc(-c2noc(CN3CCc4nn(C)c(=O)cc4C3)n2)cc1`, for which the Percent Effect came to 70.7%. Take `COCCN1C[C@H]2CN(C(=O)c3ccno3)CCN2C1=O`: the Percent Effect came to 11.1%. Regarding `Cc1nnc(NCCC(=O)NCc2ccccc2)c(C#N)c1C`, the Percent Effect was found to be 31.5%. The figure for `COc1ccc(CN2CCO[C@H]3CN(C(=O)C4CC4)CC[C@H]3C2=O)cc1` is 11.1%; for `O=C(c1ccncc1)N1C[C@@H]2CCN(c3cccnc3)C[C@@H]2C1` it is 23.5%. As to `Cc1nc(CN2CCO[C@@H]3CN(C(=O)CC4CC4)CC[C@@H]3C2)cs1`, the Percent Effect was 12.7%. The figure for `CCCn1cc(NC(=O)c2ccc(NC(=O)NC3CC3)cc2)ccc1=O` is 92.8%; for `COCCN1C[C@@H]2CN(Cc3ccc(C)s3)CCC[C@]2(C(=O)O)C1` it is -8.18%; for `Cc1cccc(CN2C(=O)CO[C@@H]3CN(CCO)C[C@H]32)c1` it is 15.4%. In the case of `Brc1ccc(C2(CNCc3cc[nH]c3)CCOCC2)cc1`, the Percent Effect came to 52.1%. For the compound `CC(C)c1nnc(N2C[C@@H]3CC[C@H](C2)N(Cc2ccccc2)C3)s1`, the Percent Effect was determined as 59.5%. For `O=C(c1cscn1)N1CC[C@@H]2[C@@H]1CCN2c1ccccn1`, the Percent Effect worked out at 10.5%. In the case of `CCCn1nc2c(cc1=O)CN(Cc1c(C)noc1C)CC2`, the Percent Effect is 27.3%. Take `Cc1cccc2c1nc(COCC(=O)O)n2-c1cnc(N)cn1`: the Percent Effect was determined as 68.3%. Under `CN1[C@@H](C(=O)NCC2CC2)C[C@@H]2CN(Cc3ccco3)C[C@@H]21` stands 17.1%. In the case of `CCOC1CCN(C(=O)Nc2ccc(=O)n(C)c2)CC1`, the Percent Effect was 114%. For `O=C(c1ccncc1)N1C[C@@H]2CC[C@H](C1)N(C(=O)N1CCOCC1)C2`, the Percent Effect was 12.6%.

In the case of `N#Cc1c(SCCN2CCCCC2)sc2c(O)cc(O)nc12`, the Percent Effect came out at 24.7%. Regarding `CN(C(=O)c1cccnc1)C1CCCN(CCc2ccccc2)C1` (stereo not given), the Percent Effect came to -1.64%.

For `CCOC(=O)c1n[nH]cc1-c1cncn1CCCn1nc(C)cc1C`, the Percent Effect came out at 13.1%. `O=C1CC(c2ccc(O)cc2)c2sc(C(=O)O)c(-c3ccccc3)c2N1` (stereo not given): the Percent Effect was 20.8%. On to `O=C(c1cscn1)N1CCO[C@H]2[C@@H](Oc3ccccn3)CC[C@@H]21`, for which the Percent Effect was 7%. With `Cc1cnc(NC(=O)c2csc(NC3CCCC3)n2)s1`, the Percent Effect came to 21.4%. The figure for `COC1CCN(C(=O)Cn2cccc(C(F)(F)F)c2=O)C1` (stereo not given) is 18.8%.

Take `CCCN1CCC(NC(=O)Nc2ccc(OC)c(OC)c2)CC1`: the Percent Effect was found to be 1.33%. In the case of `O=C(N[C@@H]1CN(c2ncccn2)[C@@H]2CCCO[C@@H]21)c1cnccn1`, the Percent Effect came to 18.9%. On to `CCNc1cc(N2CCN(C(=O)c3ccc(OC)cc3)CC2)nc(C)n1`, for which the Percent Effect worked out at 2.4%.

As for `CN1CC2(CCN(C(=O)c3ccc(=O)n(C)c3)CC2)CC1=O`, the Percent Effect was -38.8%. For the compound `c1cnc(N2C[C@H]3CCN(CCN4CCCC4)C[C@H]3C2)cn1`, the Percent Effect was 25.7%. Consider `Cc1cnc(N2C[C@@H]3CN(Cc4ccco4)CCC[C@]3(C(=O)O)C2)nc1`, for which the Percent Effect was 19.4%. In the case of `CN(C)CC(=O)N1CCc2sc(C(=O)N3CCOCC3)cc21`, the Percent Effect was 15.8%.

Regarding `c1csc(N2[C@H](Cn3cncn3)C[C@@H]3CNCC[C@@H]32)n1`, the Percent Effect worked out at -6.84%.

In the case of `Cc1cnc(N2C[C@@H]3[C@@H](C(=O)NCC(C)C)CCS(=O)(=O)[C@@H]3C2)nc1`, the Percent Effect came out at 12.3%. Consider `Cc1ccc(NC2CCN(C(=O)CCc3ccco3)CC2)nn1`, for which the Percent Effect came out at 27.7%. On to `CC(=O)Nc1ccc2nc(-c3nccn3C[C@@H]3CCCO3)ccc2c1`, for which the Percent Effect was found to be 51.1%.

Take `O=c1c2cnc(N3CCCC3)nc2ccn1-c1cccc(F)c1`: the Percent Effect was determined as 13.3%.

In the case of `CNc1cc2c(nn1)CCN(C(=O)c1coc(Br)c1)C2`, the Percent Effect is 52.2%. Turning to `O=C(NCc1ccccn1)[C@@]12CCO[C@@H]1CCN(c1ncccn1)C2`, the Percent Effect is 15.4%. The figure for `Cc1cc(C(=O)N2C[C@H]3CC[C@@H]2CN(Cc2ccccn2)C3)nc(N)n1` is -4.84%. `NC(=O)NCC(=O)N1C[C@H]2CC[C@@H]1CN(Cc1cscn1)C2`: the Percent Effect was determined as 0%. Regarding `CC(C)C(=O)N1CCN(C(=O)c2cc(Cl)no2)[C@H]2CS(=O)(=O)C[C@H]21`, the Percent Effect came to 1.61%. `CN(C)[C@H]1COC[C@@H]2CN(Cc3ccc4c(c3)OCO4)C[C@@H]21`: the Percent Effect turned out to be 16.2%. As to `CC(Nc1nc(-c2ccncc2)nc2c1CCNC2)c1ccccc1` (stereo not given), the Percent Effect is 54.1%. Take `CCN1CCN(Cc2c(-c3ccco3)[nH]c3ncccc23)CC1`: the Percent Effect was 4.35%. The figure for `COc1ccc(CN2C[C@@H]3OCCN(CCN4CCCC4)[C@@H]3C2)cc1` is 0.917%. As to `Cc1ccc(-c2nnc(CN3CCc4nn(C)c(=O)cc4C3)o2)cc1`, the Percent Effect was 106%.
